According to PubChem BioAssay:
Results filed as inconclusive are left out. The source made the active and inactive calls.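 How the source made its calls, unless noted: active means normalized viability below 100% at a tested concentration; inactive means the rest.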

Assays:
[1] = growth inhibition of DIPG glioma cells, dose response, cell-based, SU-DIPG-XVII, MIPE5.0, CellTiter-Glo, qHTS (AID 1347060; cut-off not given, nearly all actives have AC50 up to about 26 µM;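 further: cells exposed to compound for 48 hours before viability readout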); conditions: SU-DIPG-XVII viability, CellTiter-Glo ATP luminescence
[2] = growth inhibition of DIPG glioma cells, dose response, cell-based, SU-DIPG-XIII, MIPE4.0, CellTiter-Glo, qHTS (AID 1347061; cut-off not given, nearly all actives have AC50 up to about 37 µM;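 further: cells exposed to compound for 48 hours before readout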); conditions: SU-DIPG-XIII viability, CellTiter-Glo ATP luminescence
[3] = growth inhibition of DIPG glioma cells, dose response, cell-based, JHH-DIPG-1, MIPE4.0, CellTiter-Glo, qHTS (AID 1347062; cut-off not given, nearly all actives have AC50 up to about 27 µM;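 further: cells exposed to compound for two days before readout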); conditions: JHH-DIPG-1 viability, CellTiter-Glo ATP luminescence
[4] = growth inhibition of DIPG glioma cells, dose response, cell-based, SU-DIPG-IV, MIPE4.0, CellTiter-Glo, qHTS (AID 1347063; cut-off not given, nearly all actives have AC50 up to about 30 µM;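 further: compound exposure lasted 48 hours before the viability readout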); conditions: SU-DIPG-IV viability, CellTiter-Glo ATP luminescence
[5] = growth inhibition of DIPG glioma cells, dose response, cell-based, SU-DIPG-XIII, MIPE5.0, CellTiter-Glo, qHTS (AID 1347064; cut-off not given, nearly all actives have AC50 up to about 23 µM;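 further: cells exposed to compound for 48 hours before the viability read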); conditions: SU-DIPG-XIII viability, CellTiter-Glo ATP luminescence
[6] = viability loss in pontine glioma line – cell-based, SU-DIPG-XXV, MIPE5.0, CellTiter-Glo, qHTS, dose response (AID 1347065; cut-off not given, nearly all actives have AC50 up to about 26 µM;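 further: cells exposed to compound for 48 hours before ATP readout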); conditions: CellTiter-Glo ATP luminescence
[7] = SU-DIPG-VI glioma cell viability, MIPE4.0 library, CellTiter-Glo luminescence, qHTS (AID 1347066; cut-off not given, nearly all actives have AC50 up to about 30 µM;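 further: cells exposed to compound for 48 hours before readout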); conditions: CellTiter-Glo ATP luminescence
[8] = JHH-DIPG-1 glioma cell viability, MIPE5.0 library, CellTiter-Glo luminescence, qHTS (AID 1347067; cut-off not given, nearly all actives have AC50 up to about 26 µM;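 further: cells exposed to compound for 48 hours before readout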); conditions: JHH-DIPG-1 glioma viability, CellTiter-Glo ATP luminescence
[9] = SU-DIPG-XXV glioma cell viability, MIPE5.0 library, qHTS (AID 1347068; cut-off not given, nearly all actives have IC50 up to about 30 µM;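 further: cells exposed to compound for 48 hours before viability readout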)
[10] = sensitizers of A549 cells to miR-34 induction, primary screen, imaging, A549 dox-inducible miR-34, nuclei and caspase counts (AID 1347080;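 active means compounds whose cell count with miR-34 switched on is under 0.7 times the count with it off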); conditions: A549 miR-34 inducible, Hoechst nuclei count, 48 h
[11] = modifiers of HSF1 nuclear foci, imaging, Selleck Cancer Library (AID 1347162; in the data active means plate-normalised HSF1 focus index below about 0.46); conditions: human cells, at 10 µM; SSMD: measured here: HSF1 foci SSMD mean; cell count: measured here: cell number; plate-normalised HSF1 focus index: stronger effect = lower value
[12] = survival rescue of mitochondrial mutant cells in low glucose, primary screen, MELAS cybrids, Rieske KO mouse fibroblasts, CellTiter-Glo (AID 1508586;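 active means mean z-score across replicates of 1.96 or higher in either the MELAS or the Rieske mutant cell line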;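 further: z relative to plate mean and SD of compound and empty wells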)
[13] = ovarian cancer cell viability with rucaparib, profiling panel, oncology-focused library, rucaparib conditional (AID 1508598); conditions: patient-derived ovarian cancer cells, CellTiter-Glo viability, 144 h, stronger effect = lower value
[14] = LFS_MB_P medulloblastoma growth inhibition, cell-based, chromothripsis tumors, cisplatin or BGB combos (AID 1671449; in the data active means inhibition above about 80%;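 further: cells exposed for 96 hours; 0% = vehicle DMSO and 100% = killing by high DMSO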); conditions: LFS_MB_P medulloblastoma cells
[15] = HDN33 neuroblastoma growth inhibition, cell-based, chromothripsis tumors, cisplatin or BGB combos (AID 1671450; in the data active means inhibition above about 80%;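 further: cells exposed to compound for four days; 0% = vehicle DMSO and 100% = cell killing by high DMSO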); conditions: HDN33 neuroblastoma cells, stronger effect = higher value
[16] = ICB984 medulloblastoma cell growth inhibition, synergistic combos for chromothripsis tumors, cisplatin or BGB combos (AID 1671451; call rule not given here;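 further: cells exposed for 96 hours before readout; 0% = vehicle DMSO and 100% = killing by high DMSO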); conditions: ICB984 medulloblastoma cells, drug combinations, stronger effect = higher value
[17] = HTB85 osteosarcoma cell growth inhibition, synergistic combos for chromothripsis tumors, BGB or cisplatin IC20 combos (AID 1671453; in the data active means inhibition above about 80%;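 further: cells exposed for 96 hours before readout; 0% = vehicle DMSO and 100% = high DMSO killing control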); conditions: HTB85 osteosarcoma cells, drug combinations, stronger effect = higher value
[18] = MDA-MB-436 breast carcinoma cell growth inhibition, synergistic combos for chromothripsis tumors, BGB or cisplatin combos (AID 1671458; call rule not given here;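 further: cells exposed for 96 hours; 0% = vehicle DMSO and 100% = killing by high DMSO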); conditions: MDA-MB-436 breast carcinoma growth inhibition, drug combinations, stronger effect = higher value
[19] = growth inhibition of BT084 medulloblastoma cells, cell-based, ICGC_MB145, cisplatin and BGB IC40 combos (AID 1671461; in the data active means inhibition above about 80%;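 further: cells exposed to drugs for 96 hours; 0% = vehicle DMSO and 100% = high DMSO full killing control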); conditions: drug combinations, stronger effect = higher value
[20] = growth inhibition of RCMB18 medulloblastoma cells, cell-based, cisplatin and BGB IC40 combos (AID 1671462; in the data active means inhibition above about 80%;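 further: cells exposed to compound for four days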); conditions: stronger effect = higher value

What does the source list for `O=c1cc(N2CCOCC2)oc2c(-c3cccc4c3sc3ccccc34)cccc12`?
AC50 [1]: 13.2 µM (active); outcome [2]: inactive; AC50 [3]: 23.5 µM (active); AC50 [4]: 14.8 µM (active); AC50 [5]: 16.6 µM (active); AC50 [6]: 14.8 µM (active); AC50 [7]: 18.7 µM (active); AC50 [8]: 16.6 µM (active); IC50 [9]: 29.5 µM (active); fold change ([10]; stronger effect = lower value, cell number ratio, induced over uninduced): 0.901 (inactive); fold change ([10]; measured here: relative caspase fold change +Dox/-Dox): 0.761; cell count ([10]; measured here: total cells with miR-34 induction, stronger effect = lower value): 6010; cell count ([10]; measured here: total cells without miR-34 induction): 6670; SSMD [11]: -0.228; cell count [11]: 7060; plate-normalised HSF1 focus index [11]: 0.984 (inactive); z-score ([12]; MELAS cybrid survival, CellTiter-Glo 48 h, stronger effect = higher value): -0.264 (inactive); z-score ([12]; Rieske KO mouse fibroblast survival, CellTiter-Glo 72 h): 1.08; viability ([13]; at 0.000305 µM, OCI-C5x cells, with rucaparib 10 µM, 100% = cells with rucaparib alone): 98.4% (active); viability ([13]; at 0.000305 µM, OCI-C5x cells, without rucaparib): 106% (inactive); viability ([13]; at 0.000305 µM, OCI-P5x cells, with rucaparib 20 µM, 100% = cells with rucaparib alone): 104% (inactive); viability ([13]; at 0.000305 µM, OCI-P5x cells, without rucaparib): 99.9% (active); viability ([13]; at 0.00122 µM, OCI-C5x cells, with rucaparib 10 µM, 100% = cells with rucaparib alone): 100% (inactive); viability ([13]; at 0.00122 µM, OCI-C5x cells, without rucaparib): 104% (inactive); viability ([13]; at 0.00122 µM, OCI-P5x cells, with rucaparib 20 µM, 100% = cells with rucaparib alone): 103% (inactive); viability ([13]; at 0.00122 µM, OCI-P5x cells, without rucaparib): 102% (inactive); viability ([13]; at 0.00488 µM, OCI-C5x cells, with rucaparib 10 µM, 100% = cells with rucaparib alone): 101% (inactive); viability ([13]; at 0.00488 µM, OCI-C5x cells, without rucaparib): 103% (inactive); viability ([13]; at 0.00488 µM, OCI-P5x cells, with rucaparib 20 µM, 100% = cells with rucaparib alone): 107% (inactive); viability ([13]; at 0.00488 µM, OCI-P5x cells, without rucaparib): 99% (active); viability ([13]; at 0.0195 µM, OCI-C5x cells, with rucaparib 10 µM, 100% = cells with rucaparib alone): 98.9% (active); viability ([13]; at 0.0195 µM, OCI-C5x cells, without rucaparib): 103% (inactive); viability ([13]; at 0.0195 µM, OCI-P5x cells, with rucaparib 20 µM, 100% = cells with rucaparib alone): 107% (inactive); viability ([13]; at 0.0195 µM, OCI-P5x cells, without rucaparib): 92.1% (active); viability ([13]; at 0.0781 µM, OCI-C5x cells, with rucaparib 10 µM, 100% = cells with rucaparib alone): 108% (inactive); viability ([13]; at 0.0781 µM, OCI-C5x cells, without rucaparib): 98% (active); viability ([13]; at 0.0781 µM, OCI-P5x cells, with rucaparib 20 µM, 100% = cells with rucaparib alone): 98.6% (active); viability ([13]; at 0.0781 µM, OCI-P5x cells, without rucaparib): 90.1% (active); viability ([13]; at 0.313 µM, OCI-C5x cells, with rucaparib 10 µM, 100% = cells with rucaparib alone): 97% (active); viability ([13]; at 0.313 µM, OCI-C5x cells, without rucaparib): 99% (active); viability ([13]; at 0.313 µM, OCI-P5x cells, with rucaparib 20 µM, 100% = cells with rucaparib alone): 99.1% (active); viability ([13]; at 0.313 µM, OCI-P5x cells, without rucaparib): 91.6% (active); viability ([13]; at 1.25 µM, OCI-C5x cells, with rucaparib 10 µM, 100% = cells with rucaparib alone): 101% (inactive); viability ([13]; at 1.25 µM, OCI-C5x cells, without rucaparib): 108% (inactive); viability ([13]; at 1.25 µM, OCI-P5x cells, with rucaparib 20 µM, 100% = cells with rucaparib alone): 95.4% (active); viability ([13]; at 1.25 µM, OCI-P5x cells, without rucaparib): 85.4% (active); viability ([13]; at 5 µM, OCI-C5x cells, with rucaparib 10 µM, 100% = cells with rucaparib alone): 66.1% (active); viability ([13]; at 5 µM, OCI-C5x cells, without rucaparib): 89.5% (active); viability ([13]; at 5 µM, OCI-P5x cells, with rucaparib 20 µM, 100% = cells with rucaparib alone): 49.8% (active); viability ([13]; at 5 µM, OCI-P5x cells, without rucaparib): 78.7% (active); inhibition ([14]; at 0.5 µM, stronger effect = higher value): -9.52% (inactive); inhibition ([14]; measured here: combination with BGB IC20, at 0.005 µM): -35.2%; inhibition ([14]; measured here: combination with BGB IC40, at 0.005 µM): -73.8%; inhibition ([14]; measured here: combination with BGB IC40, at 0.05 µM): -46%; inhibition ([14]; measured here: combination with cisplatin, at 0.5 µM, stronger effect = higher value): -30%; inhibition ([14]; measured here: combination with cisplatin, at 5 µM, stronger effect = higher value): -29.6%; inhibition ([15]; BGB combo, at 5 µM): -83.5%; inhibition ([15]; at 0.5 µM): -25.6% (inactive); inhibition ([15]; cisplatin combo, at 5 µM): -52%; inhibition ([15]; measured here: with BGB IC20 combination, at 0.5 µM): -33.3%; inhibition ([15]; measured here: with cisplatin IC20 combination, at 0.5 µM): -8.96%; inhibition ([15]; single agent, at 5 µM): -28.3%; inhibition ([16]; BGB IC20 combo, at 0.005 µM): -21.3%; inhibition ([16]; BGB IC40 combo, at 0.005 µM): -19.1%; inhibition ([16]; BGB IC40 combo, at 0.05 µM): -12.3%; inhibition ([16]; at 0.5 µM): -40.4% (inactive); inhibition ([16]; cisplatin combo, at 0.05 µM): -18%; inhibition ([16]; cisplatin combo, at 0.5 µM): -48.2%; inhibition ([16]; cisplatin combo, at 5 µM): -17.2%; inhibition ([16]; measured here: 5 uM single agent, at 5 µM): -2.07%; inhibition ([17]; at 0.5 µM): -12.3% (inactive); inhibition ([17]; measured here: with BGB IC20, at 0.5 µM): 1.92%; inhibition ([17]; measured here: with BGB IC20, at 5 µM): -7.86%; inhibition ([17]; measured here: with cisplatin IC20, at 0.5 µM): -21.1%; inhibition ([17]; measured here: with cisplatin IC20, at 5 µM): -6.63%; inhibition ([17]; single agent, at 5 µM): 12.4%; inhibition ([18]; at 0.5 µM): -3.85% (inactive); inhibition ([18]; measured here: BGB combination, at 0.5 µM): 6.02%; inhibition ([18]; measured here: BGB combination, at 5 µM): 9.28%; inhibition ([18]; measured here: cisplatin combination, at 0.5 µM): -13%; inhibition ([18]; measured here: cisplatin combination, at 5 µM): 5.38%; inhibition ([19]; at 0.5 µM): -28.7% (inactive); inhibition ([19]; cisplatin combination, at 0.5 µM): -22.9%; inhibition ([19]; cisplatin combination, at 5 µM): -216%; inhibition ([19]; measured here: BGB IC40 combination 0.05 uM, at 0.05 µM): -22.7%; inhibition ([19]; single agent, at 5 µM): -20.5%; inhibition ([20]; at 0.5 µM): -29.6% (inactive); inhibition ([20]; cisplatin combo, at 5 µM): -34.8%; inhibition ([20]; measured here: BGB IC40 combination, at 0.05 µM): -8.83%; inhibition ([20]; measured here: combination with cisplatin, at 0.5 µM): -51.5%; inhibition ([20]; single agent, at 5 µM): 0.048%
